Inconclusive results are not listed. A call without a number means that no potency is given here. Calls of active or inactive are those of the source. The call rests on the fitted dose curve; in most records, active means well fitted inhibition curve with a large enough effect in the repeat runs; inconclusive means weak or mixed curves; inactive means flat fitted curve, though single readings scatter.
What follows are compounds tested against Luciferin 4-monooxygenase (Photinus pyralis) (UniProt P08659) (assay: qHTS assay to identify small molecule inhibitors of firefly luciferase (AID 1224835; further: nearly all actives have a fitted effect of over 25% in size)). Settings: purified P. pyralis luciferase, luminescence inhibition; series mostly up to 52.9 µM.
Sequence of Luciferin 4-monooxygenase (Photinus pyralis) (P08659 whole entry, looked up): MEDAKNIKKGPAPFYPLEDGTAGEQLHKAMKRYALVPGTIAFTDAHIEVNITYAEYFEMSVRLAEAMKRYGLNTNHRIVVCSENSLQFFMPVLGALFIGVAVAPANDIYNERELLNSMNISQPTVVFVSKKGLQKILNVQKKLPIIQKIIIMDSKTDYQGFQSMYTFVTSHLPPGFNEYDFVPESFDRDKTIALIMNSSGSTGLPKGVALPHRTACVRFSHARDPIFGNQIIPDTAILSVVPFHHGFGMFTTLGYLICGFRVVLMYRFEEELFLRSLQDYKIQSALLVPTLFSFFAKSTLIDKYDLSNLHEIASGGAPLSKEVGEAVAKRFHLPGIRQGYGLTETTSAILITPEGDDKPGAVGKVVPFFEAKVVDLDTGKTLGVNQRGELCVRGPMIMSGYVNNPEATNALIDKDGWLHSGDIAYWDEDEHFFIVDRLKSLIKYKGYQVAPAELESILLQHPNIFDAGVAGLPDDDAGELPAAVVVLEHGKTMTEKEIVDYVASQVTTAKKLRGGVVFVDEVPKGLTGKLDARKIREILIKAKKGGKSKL
Source text: U.S. Tox21 Program National Center for Advancing Translational Sciences [NCATS] NIH Chemical Genomics Center [NCGC] U.S. Environmental Protection Agency [EPA] National Institutes of Environmental Health Sciences [NIEHS] National Toxicology Program [NTP] U.S. Food and Drug Administration [FDA] Tox21 Assay Overview: Firefly (Photinus pyralis) luciferase is one of the most commonly used transcriptional reporters. Firefly luciferase reporter-gene assays are generally considered one of the most sensitive assay types (Wood, 1995; Wood, 1998). However, it was initially observed, in 1991, by Thompson et al., that compounds that resemble the substrates of firefly luciferase (FLuc) can act as competitive inhibitors of the enzyme, and that these compounds, upon interaction with luciferase in the cell, can actually stabilize the protein and increase its half-life. Previous profiling work by other groups to determine the prevalence of compounds that affect FLuc enzymatic activity (PubChem AID 411) identified that ~3% of the MLSMR library (then at ~72K) inhibited FLuc. […] Thus the Tox21 10K library is profiled for activity against FLuc using a biochemical assay of purified FLuc and KM concentrations of FLuc substrates (D-luciferin and ATP).
These assay plates were then treated with 23nL of compound or DMSO using a Kalypsys pin tool, which allows for delivery of a 6-point interplate titration of each compound to the assay plate (quantitative HTS.) 1 uL of firefly luciferase mix (containing 50 mM Tris acetate, pH 7.6, 0.04 uM P. pyralis luciferase, 0.01% Tween, 0.05% BSA and dH2O) was then delivered by FRD to each well. Luciferase activity was then measured using a ViewLux CCD imager.

SMILES | Potency
C[C@@H](O[C@H]1OCCN(Cc2n[nH]c(=O)[nH]2)[C@H]1c1ccc(F)cc1)c1cc(C(F)(F)F)cc(C(F)(F)F)c1 | inactive
O=Cc1c2ccccc2c(Cl)c2ccccc12 | inactive
O=C(CCc1ccc(O)cc1)c1c(O)cc(O)cc1O | 72.6 µM (active)
CCCCN1CCCC1C(=O)Nc1c(C)cc(C)cc1C (stereo not given) | inactive
Nc1cccc2c1CN(C1CCC(=O)NC1=O)C2=O (stereo not given) | inactive
CN1CCCC(CC2c3ccccc3Sc3ccccc32)C1 (stereo not given) | inactive
CCCCCCCC/C=C\CCCCCCCCO | inactive
O=C(OC(=O)c1ccccc1)c1ccccc1 | inactive
CCOC(=O)c1ccccc1C(=C1C=C(Br)C(=O)C(Br)=C1)c1cc(Br)c(O)c(Br)c1 | 66.8 µM (active)
CCN(CC)CCNC(=O)COc1ccc(OC)cc1 | inactive
C=CCc1ccccc1OCC(O)CNC(C)C (stereo not given) | inactive
CCC(C)(C)OC | inactive
C[C@H]1c2cccc(O)c2C(O)=C2C(=O)[C@]3(O)C(O)=C(C(N)=O)C(=O)[C@@H](N(C)C)[C@@H]3[C@@H](O)[C@@H]21 | inactive
C=C/C(C)=C/C/C=C(\C)CCC=C(C)C | inactive
CCOC(=O)c1ccc(OCCN2C[C@H](O)[C@@H](O)[C@H](O)[C@H]2CO)cc1 | inactive
CC(C)(c1ccccc1)c1ccccc1 | inactive
c1csc(SSc2cccs2)c1 | 22.4 µM (active)
CN1C(=O)N(c2ccccc2Br)Cc2cnc(Nc3ccc4c(c3)OCC(CO)O4)nc21 (stereo not given) | 20 µM (active)
NCCNCCO | inactive
CCC1CO1 (stereo not given) | inactive

SMILES | Potency
O=C(O)CCc1nc(-c2ccccc2)c(-c2ccccc2)o1 | inactive
COc1cc(Nc2c(C#N)cnc3cc(OCCCN4CCN(C)CC4)c(OC)cc23)c(Cl)cc1Cl | inactive
CCCCCCCCCCC(=O)O | 57.1 µM (active)
CC(C)=CCC/C(C)=C/CC/C(C)=C/C(=O)OCC(=O)[C@@]1(O)CC[C@H]2[C@@H]3CCC4=CC(=O)C=C[C@]4(C)[C@H]3[C@@H](O)C[C@@]21C | inactive
C=CC(C)(CCC=C(C)C)OC(=O)CC(C)C (stereo not given) | inactive
O=C1c2ccccc2C(=O)c2c(O)c(O)cc(O)c21 | 44.8 µM (active)
CCCCC(CC)COP(=O)(O)O (stereo not given) | inactive
C=C1CCC2CC1C2(C)C (stereo not given) | inactive
CC[N+](CC)(CCNC(=O)C(=O)NCC[N+](CC)(CC)Cc1ccccc1Cl)Cc1ccccc1Cl | inactive
C[C@@H](O)[C@H]1C(=O)N2C(C(=O)O)=C([C@H]3CCCO3)S[C@H]12 | inactive
CCOC(=O)OC(C)OC(=O)[C@@H]1N2C(=O)[C@@H](NC(=O)[C@H](N)c3ccccc3)[C@H]2SC1(C)C (stereo not given in full) | inactive
C[C@]12CC[C@@H]3c4ccc(O)cc4CC[C@H]3[C@@H]1CC[C@@H]2OC(=O)CCC1CCCC1 | inactive
O=C=Nc1cccc(C(F)(F)F)c1 | inactive
Brc1cc2ccccc2c2ccccc12 | inactive
CC(C)C[C@H](NC(=O)[C@H](CCc1ccccc1)NC(=O)CN1CCOCC1)C(=O)N[C@@H](Cc1ccccc1)C(=O)N[C@@H](CC(C)C)C(=O)[C@@]1(C)CO1 | inactive
CCCCCCC(C)(C)C(=O)O | inactive
COC(=O)[C@H]1[C@H]2C[C@@H]3c4[nH]c5cc(OC)ccc5c4CCN3C[C@H]2C[C@@H](OC(=O)/C=C/c2ccc(O)c(OC)c2)[C@@H]1OC | inactive
O=C1c2ccccc2C(=O)N1CCc1noc(-c2ccc(CN3CCCCCC3)s2)n1 | inactive
C[C@@H]1CN(CCCn2c3ccccc3c3ccccc32)C[C@H](C)N1 | inactive
CC1CC(C)C(=O)C1=O (stereo not given) | inactive

Source: PubChem BioAssay (Tox21)
